The source made the active and inactive calls.
Legend:
[1] = tested on: Plasmodium falciparum Sir2 (PF13_0152, Sir2A); test: Plasmodium falciparum Sir2A binding compounds – biochemical, small-molecule microarray, 635 nm fluorescence, primary screen (AID 1098); details: fluorescence 635 nm, higher = more signal;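 also: score merges spot fluorescence intensity with its signal-to-noise ratio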
[2] = probe aDKK1 binding to arrayed compounds – biochemical, biotinylated probe, 635/667 nm fluorescence, primary screen (AID 1099); details: small-molecule microarray, higher = more signal;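 also: score merges 667nm spot fluorescence with signal to noise across triplicate slides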
[3] = probe aCHRDL2 binding to arrayed compounds – biochemical, biotinylated probe, 635/667 nm fluorescence, primary screen (AID 1100); details: small-molecule microarray, higher = more signal
[4] = change in splice reporter luminescence, either direction, cell-based, HEK293, spliceosome inhibition project, primary screen (AID 1101); details: HEK293 splicing luciferase reporter, 24 h, higher = more signal, called active from +8 up or from −8 down;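 also: HEK293 cells carrying a splicing-competent luciferase reporter gene; test concentration not given here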
[5] = biological target: Fibroblast growth factor 10 (Homo sapiens) (UniProt O15520); test: compounds binding fibroblast growth factor 10 – biochemical, small-molecule microarray, 635 nm fluorescence, primary screen (AID 1102); details: FGF10 binding, fluorescence 635 nm, higher = more signal
Chain of Fibroblast growth factor 10 (Homo sapiens) (O15520 whole entry, looked up): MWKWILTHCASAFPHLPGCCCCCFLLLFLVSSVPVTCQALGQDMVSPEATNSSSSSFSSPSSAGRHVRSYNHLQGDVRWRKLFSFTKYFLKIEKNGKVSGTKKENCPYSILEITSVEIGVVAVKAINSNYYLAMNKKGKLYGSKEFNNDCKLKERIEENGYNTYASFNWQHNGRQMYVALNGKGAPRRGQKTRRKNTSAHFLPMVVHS

[6] = tested on: glycogen synthase kinase-3 (GSK3A per assay name; protocol says GSK3B); test: compounds binding glycogen synthase kinase-3 – biochemical, small-molecule microarray, 635 nm fluorescence, GSK3A, primary screen (AID 1103); details: fluorescence 635 nm, higher = more signal; also: the record names both GSK3A and GSK3B
[7] = biological target: Epidermal growth factor receptor (Homo sapiens) (UniProt P00533); test: compounds binding epidermal growth factor receptor – biochemical, small-molecule microarray, 635 nm fluorescence, primary screen (AID 1104); details: EGFR binding, higher = more signal;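 also: score merges 667 nm emission intensity with spot signal to noise over triplicate slides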
Chain of Epidermal growth factor receptor (Homo sapiens) (P00533 whole entry, looked up): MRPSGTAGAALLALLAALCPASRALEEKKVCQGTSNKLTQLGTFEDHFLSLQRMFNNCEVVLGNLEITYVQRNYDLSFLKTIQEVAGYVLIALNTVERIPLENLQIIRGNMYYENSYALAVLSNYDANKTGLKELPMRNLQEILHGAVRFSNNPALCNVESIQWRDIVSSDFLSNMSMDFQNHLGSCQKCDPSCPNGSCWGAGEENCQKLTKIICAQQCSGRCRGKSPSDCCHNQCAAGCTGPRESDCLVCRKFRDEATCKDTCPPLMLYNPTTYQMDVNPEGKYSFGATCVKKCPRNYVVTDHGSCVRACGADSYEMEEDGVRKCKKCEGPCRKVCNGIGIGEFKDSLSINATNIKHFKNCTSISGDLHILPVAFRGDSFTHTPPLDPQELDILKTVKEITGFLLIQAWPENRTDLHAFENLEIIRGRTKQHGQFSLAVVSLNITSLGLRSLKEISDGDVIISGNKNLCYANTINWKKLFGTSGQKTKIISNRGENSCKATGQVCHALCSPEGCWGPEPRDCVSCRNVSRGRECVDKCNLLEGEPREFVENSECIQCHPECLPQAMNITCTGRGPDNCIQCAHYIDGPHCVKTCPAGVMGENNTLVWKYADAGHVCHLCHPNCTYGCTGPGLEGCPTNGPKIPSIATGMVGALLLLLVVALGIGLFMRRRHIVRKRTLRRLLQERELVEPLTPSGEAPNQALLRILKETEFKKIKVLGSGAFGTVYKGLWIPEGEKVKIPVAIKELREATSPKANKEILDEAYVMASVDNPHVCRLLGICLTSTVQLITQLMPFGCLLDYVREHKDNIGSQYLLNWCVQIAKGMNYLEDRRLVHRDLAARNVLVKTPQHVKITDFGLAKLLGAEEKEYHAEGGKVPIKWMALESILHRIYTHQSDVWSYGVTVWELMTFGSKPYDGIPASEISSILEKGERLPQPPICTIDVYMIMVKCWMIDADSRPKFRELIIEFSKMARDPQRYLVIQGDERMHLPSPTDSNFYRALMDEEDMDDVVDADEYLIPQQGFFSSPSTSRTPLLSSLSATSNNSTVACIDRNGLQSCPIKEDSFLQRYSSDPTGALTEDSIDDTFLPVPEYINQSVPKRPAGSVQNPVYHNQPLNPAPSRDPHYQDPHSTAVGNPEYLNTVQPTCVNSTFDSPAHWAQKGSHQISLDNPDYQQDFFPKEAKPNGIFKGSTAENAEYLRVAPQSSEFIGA

[8] = biological target: Follistatin-related protein 3 (Homo sapiens) (UniProt O95633); test: compounds binding follistatin-related protein 3 – biochemical, small-molecule microarray, 635 nm fluorescence, primary screen (AID 1105); details: FSTL3 binding, higher = more signal;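 also: score merges emission near 667 nm and signal to noise per printed spot across three slides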
Chain of Follistatin-related protein 3 (Homo sapiens) (O95633 whole entry, looked up): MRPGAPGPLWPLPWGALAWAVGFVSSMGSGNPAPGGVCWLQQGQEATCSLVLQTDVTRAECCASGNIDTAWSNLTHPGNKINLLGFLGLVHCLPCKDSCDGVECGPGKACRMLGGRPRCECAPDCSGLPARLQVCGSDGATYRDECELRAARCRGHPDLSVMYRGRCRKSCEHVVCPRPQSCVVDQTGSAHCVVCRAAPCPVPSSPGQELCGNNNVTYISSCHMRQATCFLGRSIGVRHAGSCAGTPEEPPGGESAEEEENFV

[9] = biological target: Dickkopf-related protein 1 (Homo sapiens) (UniProt O94907); test: small molecules binding DKK1 protein – biochemical, small-molecule microarray, 635 nm fluorescence scan, primary screen (AID 1106); details: higher = more signal;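 also: score merges emission near 667 nm with signal to noise over three replicate slides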
Chain of Dickkopf-related protein 1 (Homo sapiens) (O94907 whole entry, looked up): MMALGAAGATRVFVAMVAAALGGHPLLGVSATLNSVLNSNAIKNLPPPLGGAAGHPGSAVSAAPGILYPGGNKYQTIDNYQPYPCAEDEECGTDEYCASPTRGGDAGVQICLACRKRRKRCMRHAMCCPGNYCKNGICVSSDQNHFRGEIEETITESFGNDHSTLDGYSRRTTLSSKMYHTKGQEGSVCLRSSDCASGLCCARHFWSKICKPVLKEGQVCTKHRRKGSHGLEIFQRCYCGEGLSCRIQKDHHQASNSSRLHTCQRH

[10] = tested on: Inhibin beta A chain (activin A); test: small molecules binding activin A – biochemical, small-molecule microarray, 635 nm fluorescence scan, primary screen (AID 1107); details: INHBA, higher = more signal;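 also: mouse activin A protein probed at 4.33 µg/mL on printed slides; score merges bound-protein fluorescence near 667 nm with spot signal-to-noise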
[11] = tested on: Human papillomavirus type 1a protein E7 (residues 44-93); test: small molecules binding HPV E7 44-93 – biochemical, small-molecule microarray, residues 44-93, 635 nm fluorescence, primary screen (AID 1108); details: fluorescence 635 nm, higher = more signal;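 also: E7 fragment applied at 1 µg/mL in TBST for 1 h at 4 C; score combines spot fluorescence with its signal to noise ratio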
[12] = hepatitis C replication reporter changes, two-sided – Huh7 cells, luciferase reporter, HCV replication inhibitor project, primary screen (AID 1109); details: Huh7 HCV replicon luciferase reporter, 48 h; higher = more signal;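 also: huh7 hepatoma cells harbouring a luciferase neomycin HCV replicon reporter; luciferase luminescence as measure of HCV replicon replication; test concentration not given here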
[13] = biological target: Left-right determination factor 2 (Homo sapiens) (UniProt O00292); test: small molecules binding LEFTY2 protein – biochemical, small-molecule microarray, 635 nm fluorescence scan, primary screen (AID 1110); details: higher = more signal
Chain of Left-right determination factor 2 (Homo sapiens) (O00292 whole entry, looked up): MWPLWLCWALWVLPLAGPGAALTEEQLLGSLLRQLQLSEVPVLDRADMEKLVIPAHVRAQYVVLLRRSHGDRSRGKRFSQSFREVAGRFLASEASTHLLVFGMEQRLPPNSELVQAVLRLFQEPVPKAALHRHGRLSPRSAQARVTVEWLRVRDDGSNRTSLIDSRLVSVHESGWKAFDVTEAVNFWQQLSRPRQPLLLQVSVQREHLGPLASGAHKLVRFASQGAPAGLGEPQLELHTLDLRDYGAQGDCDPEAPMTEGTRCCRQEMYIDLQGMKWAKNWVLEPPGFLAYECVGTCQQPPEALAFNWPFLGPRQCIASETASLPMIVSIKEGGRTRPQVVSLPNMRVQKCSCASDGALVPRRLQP

[14] = biological target: Calmodulin-1 (Homo sapiens) (UniProt P0DP23); test: small molecules binding calmodulin-1 with EGTA – biochemical, small-molecule microarray, Cy5-labelled CALM1, profiling panel (AID 1111); details: Cy5-CALM1 binding fluorescence, higher = more signal;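 also: labelled calmodulin applied in Tris saline Tween buffer holding calcium plus EGTA and DTT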
[15] = biological target: Calmodulin-1 (Homo sapiens) (UniProt P0DP23); test: small molecules binding Ca-loaded calmodulin-1 – biochemical, small-molecule microarray, Cy5-labelled CALM1, plus calcium, artefact control for SMM control-protein annotation, profiling panel (AID 1112); details: Cy5-CALM1 binding fluorescence, higher = more signal;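 also: score merges spot fluorescence with signal to noise from triplicate slides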
[16] = probe aWnt5a binding to arrayed compounds – biochemical, biotinylated probe, 635/667 nm fluorescence, primary screen (AID 1113); details: small-molecule microarray, higher = more signal;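 also: score merges 667 nm fluorescence intensity with signal-to-noise per printed feature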
[17] = probe aShh binding to arrayed compounds – biochemical, biotinylated probe, 635/667 nm fluorescence, primary screen (AID 1114); details: small-molecule microarray, higher = more signal;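 also: probe is biotin-labelled aShh protein from a stem cell growth factor screen; measures binding of labelled protein to compounds printed on the slide; score merges feature fluorescence at 667 nm with signal-to-noise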
[18] = probe aNog binding to arrayed compounds – biochemical, biotinylated probe, 635/667 nm fluorescence, primary screen (AID 1115); details: small-molecule microarray, higher = more signal;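 also: probe is biotinylated aNog protein used at 0.15 µg/mL for 1 h at 4 C; z-score combines 667 nm fluorescence of each spot with its signal to noise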
[19] = biological target: Torsin-1A-interacting protein 1 (Homo sapiens) (UniProt Q5JTV8); test: compound microarray binding of lysate hLAP1 – cell lysate, small-molecule microarray, COS7 lysate, 635/667 nm fluorescence, primary screen (AID 1116); details: 635 nm fluorescence, higher = more signal
Chain of Torsin-1A-interacting protein 1 (Homo sapiens) (Q5JTV8 whole entry, looked up): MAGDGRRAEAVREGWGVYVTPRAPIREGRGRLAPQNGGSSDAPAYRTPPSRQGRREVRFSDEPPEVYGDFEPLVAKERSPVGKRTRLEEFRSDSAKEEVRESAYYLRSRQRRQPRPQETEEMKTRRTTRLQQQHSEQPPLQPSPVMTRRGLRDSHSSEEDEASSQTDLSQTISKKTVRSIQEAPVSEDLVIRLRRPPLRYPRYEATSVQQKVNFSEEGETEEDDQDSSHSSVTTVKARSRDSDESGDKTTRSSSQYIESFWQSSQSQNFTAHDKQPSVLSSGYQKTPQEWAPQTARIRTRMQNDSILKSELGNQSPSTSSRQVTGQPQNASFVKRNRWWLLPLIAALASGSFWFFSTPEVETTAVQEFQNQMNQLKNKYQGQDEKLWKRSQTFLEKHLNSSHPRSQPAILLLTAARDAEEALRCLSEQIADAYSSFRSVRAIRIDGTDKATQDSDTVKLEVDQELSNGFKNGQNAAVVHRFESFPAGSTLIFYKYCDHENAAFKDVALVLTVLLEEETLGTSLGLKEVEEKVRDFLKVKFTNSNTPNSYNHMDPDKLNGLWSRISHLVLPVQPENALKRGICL

[20] = biological target: Alpha-bungarotoxin (Bungarus multicinctus) (UniProt P60615); test: compounds binding labelled alpha-BTX control protein – biochemical, small-molecule microarray, Alexa647 label, 635/667 nm fluorescence, artefact control for SMM control protein annotation, profiling panel (AID 1117); details: alpha-BTX-A647 binding fluorescence, higher = more signal
Chain of Alpha-bungarotoxin (Bungarus multicinctus) (P60615 whole entry, looked up): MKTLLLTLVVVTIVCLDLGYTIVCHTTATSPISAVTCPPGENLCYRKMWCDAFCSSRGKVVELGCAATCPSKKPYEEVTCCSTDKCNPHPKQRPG

SMILES | composite z-score [1] | composite z-score [2] | composite z-score [3] | z-score [4] | composite z-score [5] | composite z-score [6] | composite z-score [7] | composite z-score [8] | composite z-score [9] | composite z-score [10] | composite z-score [11] | z-score [12] | composite z-score [13] | composite z-score [14] | composite z-score [15] | composite z-score [16] | composite z-score [17] | composite z-score [18] | composite z-score [19] | composite z-score [20]
C=C(CCCC)C(=O)CC[C@@H](OC(=O)c1ccccc1-c1ccccc1C(=O)O)c1cccc(OCCO)c1 | 1.13 | -0.302 | -0.353 | 2.89 (inactive) | 0.946 | 0.297 | -0.0833 | 0.556 | 0.339 | 1.2 | 0.834 | -4.38 | 0.373 | -0.826 | -0.973 | -0.148 | -0.0709 | 0.468 | 2.19 | -0.14
CN(C)CCCNC(=O)[C@@]1(c2ccc([N+](=O)[O-])cc2)CC(=O)N(CC23CC4CC(CC(C4)C2)C3)[C@@H]1c1ccc(CO)cc1 | 1.72 | 0.774 | 0.811 | -0.102 (inactive) | 0.239 | 1.32 | 0.201 | 0.996 | 0.54 | 1.14 | 1.23 | -3.26 | 0.364 | 1.43 | 0.398 | 0.249 | 0.806 | 2.24 | 2.35 | 1.83
O=C1O[C@@H](c2ccccc2)[C@@H](c2ccccc2)N2[C@@H](c3ccc(O)cc3)[C@]3(C(=O)Nc4ccccc43)[C@@H](C(=O)Nc3nc4ccccc4s3)[C@H]12 | 1.38 | -0.111 | 0.02 | 0.641 (inactive) | 0.488 | 0.878 | -0.104 | 0.415 | 0.065 | 0.3 | 1.36 | -2.35 | 0.0034 | 1.28 | -0.596 | 0.0495 | 0.0815 | -0.179 | 0.0579 | 1.32
C=CCN1C(=O)[C@@]2(O[C@@H](CCn3cc([C@H](O)c4ccccc4)nn3)[C@H]([Si](C)(C)c3ccc(OC)cc3)[C@H]2C)c2ccccc21 | 1.52 | -0.0203 | 0.0047 | -0.56 (inactive) | 0.756 | 0.658 | 0.32 | 1.19 | 0.694 | 0.0239 | 0.733 | -3.04 | 0.245 | 0.134 | -0.506 | 0.0973 | -0.0769 | 0.0308 | 0.676 | 1.21
COC(=O)C[C@H]1O[C@]2(C(=O)N(C)c3ccccc32)[C@@H](C)[C@@H]1[Si](C)(C)c1ccc(C)cc1 | 0.486 | -0.276 | -0.203 | -0.283 (inactive) | 0.749 | 0.96 | 0.41 | 0.958 | 0.501 | 0.0223 | 1.15 | -2.92 | 0.375 | 0.196 | -0.0787 | -0.136 | -0.393 | -0.121 | 0.346 | 0.638
CC(C)(C)OC(=O)CC[C@]1(C(=O)O)N=C(c2ccc(OCCCO)cc2)O[C@H]1c1ccccc1 | 1.14 | 0.191 | 0.542 | -1.32 (inactive) | -0.272 | -0.406 | -0.329 | -0.121 | -0.517 | 0.734 | 0.138 | -0.733 | -0.369 | 0.76 | 1.05 | -0.096 | -0.0769 | -0.172 | 0.0522 | 0.574
NC(=O)NCC#Cc1ccc2c(c1)[C@]1(C(=O)N2)[C@H](C(=O)O)[C@H]2C(=O)O[C@H](c3ccccc3)[C@H](c3ccccc3)N2[C@@H]1c1ccccc1OCCO | 1.37 | 0.689 | 0.677 | -1.14 (inactive) | 0.991 | 0.558 | 0.363 | 1.01 | 0.351 | 1.4 | 0.497 | 0.393 | 0.28 | 2.05 | 1.01 | 0.0354 | -0.412 | 0.91 | 1.45 | 3.27
COCCOC(=O)N1C(=O)[C@@]2(c3cc(C#CC4(O)CCCCCC4)ccc31)[C@H](C(N)=O)[C@H]1C(=O)O[C@H](c3ccccc3)[C@H](c3ccccc3)N1[C@@H]2c1ccc(O)cc1 | 1.16 | -0.116 | -0.0074 | -0.538 (inactive) | 1.09 | 1.01 | 0.406 | 1.28 | 0.489 | 0.496 | 1.4 | -1.39 | 0.556 | 0.36 | -0.471 | -0.0203 | -0.206 | 0.225 | 0.0793 | 0.74
CCOC(=O)[C@H]1C/C=C/C[C@H](C(=O)OCC)C(=O)O[C@H]2[C@@H](OC)O[C@H](CO)[C@@H](OC(=O)Nc3ccc(OC)cc3)[C@@H]2OC1=O | 0.692 | 0.481 | 0.564 | 0.0675 (inactive) | 1 | 1.03 | 0.368 | 1.29 | 0.46 | 0.467 | 0.89 | -2.82 | 0.721 | 0.433 | 0.118 | 0.0395 | -0.0146 | 0.206 | 0.753 | 1.09
Cc1ccc(S[C@]2(C(=O)NCc3ccccc3)CC(=O)N(C(C)C)[C@@H]2c2ccc(CO)cc2I)cc1 | 0.169 | 0.378 | 1.16 | 0.0407 (inactive) | -0.991 | -0.687 | -0.474 | -1.04 | -1.67 | 0.929 | 1.34 | -1.52 | -1.26 | 0.436 | 0.475 | -0.243 | -0.229 | 0.962 | 0.877 | -0.613
COc1ccc([Si](C)(C)[C@@H]2[C@@H](CCn3cc([C@H](O)c4ccccc4)nn3)O[C@]3(C(=O)N(Cc4ccc(N5CCOC5=O)cc4)c4ccccc43)[C@H]2C)cc1 | 0.972 | -0.168 | -0.528 | -0.242 (inactive) | 0.953 | 0.426 | 0.664 | 1.02 | 0.757 | 0.504 | 1.11 | -2.29 | 0.846 | 0.142 | -0.488 | -0.0179 | 0.0224 | -0.0675 | 1.74 | 1.06
